Screening data deposited in PubChem by National Center for Advancing Translational Sciences (NCATS).
NS1 function inh: influenza NS1 inhibition. 270,000 tested, 0.4% active. Potency, µM (highest dose often 46.1 µM), without a hit: at the top dose activity, positive = more growth. AID 2326; calls by dose curve; also: potency is read from the fitted curve at half-maximal effect; actives are rising curves; nearly all actives have a fitted effect of over 50% in size
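Read-out: OD600 growth recovery of NS1-expressing budding yeast. Cells grown overnight at 30C in -URA glucose medium, washed, resuspended and diluted 1:100 in 2% galactose assay medium, pH 6.0. Same strain lacking NS1 served as positive control.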
TbPYK inhibitor: inhibitors of Trypanosoma brucei pyruvate kinase; Q57TT1; 410,000 tested, 0.12% active; AID 624173; TbPYK enzyme, Kinase-Glo Plus ATP luminescence, 45 min; Potency, µM (titrated, usually from 76.8 µM), inactives show top-dose activity, negative = inhibition, usual class: inhibitors; also: potency is read from the fitted curve at half-maximal effect; % is scaled to controls: 0 for no effect and ±100 for the full control effect; nearly all actives have a fitted effect of over 50% in size
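Assay buffer: 50 mM TEA pH 7.2, 100 mM KCl, 10 mM MgCl2, 0.05% BSA, 0.01% Tween-20. Pyruvate kinase from T. brucei plus substrate met compound, then ADP (130 uM final). Luminescence was read post 45 min RT.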
RE007 growth inh: less growth of the S. pombe RE007 Vpr strain; S. pombe RE007 Vpr strain, BacTiter-Glo ATP luminescence, 24 h; Potency, µM (series often up to 92.2 µM), inactives show at the highest dose activity change, negative = less growth, usual class: inhibitors; 360,000 tested, 0.21% active; AID 651644; active = well fitted falling curve with a large enough effect; inconclusive = small, poorly fitted or top-dose-only effect; inactive = no such curve, though single readings can be large or run the other way; also: potency is read from the fitted curve at half-maximal effect; % is scaled to controls: 0 for no effect and ±100 for the full control effect; nearly all actives have a fitted effect of over 50% in size
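Fission yeast strain RE007, carrying one chromosomally integrated HIV-1 vpr copy, was seeded at OD 0.01 in PMG+AL medium with 23 nL pinned compound. After 24 h at 30 °C and 99% humidity, viability was read by BacTiter-Glo luminescence.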
LmPK inh: LmPK (Leishmania mexicana) enzyme inhibition; Q27686; purified LmPK, Kinase-Glo ATP luminescence, 1 h; Potency, µM (highest dose often 57.5 µM), without a hit: at the top dose activity change, negative = inhibition, hits mostly inhibitors; 290,000 tested, 0.37% active; also: potency is read from the fitted curve at half-maximal effect; % is scaled to controls: 0 for no effect and ±100 for the full control effect
Target sequence (Q27686 whole entry, looked up): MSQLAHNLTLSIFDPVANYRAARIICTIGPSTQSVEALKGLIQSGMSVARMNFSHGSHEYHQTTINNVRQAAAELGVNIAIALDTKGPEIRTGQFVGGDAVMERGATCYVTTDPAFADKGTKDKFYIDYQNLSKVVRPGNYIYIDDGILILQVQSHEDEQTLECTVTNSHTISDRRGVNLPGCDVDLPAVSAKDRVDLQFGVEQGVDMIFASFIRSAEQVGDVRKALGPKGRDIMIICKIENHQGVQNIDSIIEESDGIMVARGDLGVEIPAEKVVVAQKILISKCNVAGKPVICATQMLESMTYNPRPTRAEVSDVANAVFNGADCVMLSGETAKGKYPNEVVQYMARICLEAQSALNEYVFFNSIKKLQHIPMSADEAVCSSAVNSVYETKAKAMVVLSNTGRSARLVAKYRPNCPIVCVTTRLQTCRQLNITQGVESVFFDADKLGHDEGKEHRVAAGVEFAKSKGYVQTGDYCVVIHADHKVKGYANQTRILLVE
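ATP generated from ADP (0.1 mM) and PEP (0.5 mM) by 0.1 nM LmPK over 1 h at room temperature (pH 7.2 imidazole buffer) was detected by coupled luciferase luminescence. Values were normalized to uninhibited and no-enzyme wells.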
Sm TGR block: S. mansoni TGR enzyme inhibition | Q962Y6 | purified TGR, DTNB reduction, TNB absorbance 405 nm | Potency, µM (titrated, usually from 114 µM), without a hit: top-dose activity change, negative = inhibition, hits mostly inhibitors | 360,000 tested, 3% active | AID 485364; also: potency is read from the fitted curve at half-maximal effect; % is scaled to controls: 0 for no effect and ±100 for the full control effect; nearly all actives have a fitted effect of over 60% in size
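First, TGR (20 nM dispensed) and NADPH were mixed with compound. Second, a 15 min room-temperature incubation followed. Third, further NADPH and then DTNB were added to start the reaction. Finally, TNB absorbance was monitored kinetically.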
Giardia FBPA inh: inhibitors of Giardia lamblia fructose-1,6-bisphosphate aldolase | 290,000 tested, 0.71% active | A8B2U2 | Potency, µM (top dose mostly 59.6 µM), for inactives: at the top dose activity, negative = inhibition, hits mostly inhibitors | purified Giardia FBPA; also: potency is read from the fitted curve at half-maximal effect; % is scaled to controls: 0 for no effect and ±100 for the full control effect; nearly all actives have a fitted effect of over 55% in size
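Giardia FBPA (40 nM reagent) was preincubated 10 min at RT with compound (up to 57.5 uM final), then substrate plus GAPDH/TPI/NAD/arsenate coupling system with diaphorase/resazurin was added; resorufin fluorescence (525/598 nm) was read after 20 min.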
Flu NS1 inh: validation of influenza NS1 protein function inhibitors | shares compounds with NS1 function inh | influenza NS1 function cell assay, 15-point titration | activity change, negative = inhibition, % at 32.9 µM | 1,400 tested, under 10 active | AID 492980; calls by dose curve; also: 0% is about no effect
PR8 titer: influenza virus titer reduction, NS1 project; shares compounds with NS1 function inh; MDCK infected influenza A/PR/8/34, virus titer TCID50; active compounds read low; virus titer (log TCID50), log10 TCID50 at 5 µM; 95 tested, 30% active; AID 504647; call rule not given here
* hit, by the source's call; ? = inconclusive; / = not tested or not shown; [ ] = dose if it differs, or a comment. Hits are enriched below; roughly 3.5% of the tested compounds scored in any of these assays. Unless noted, calls follow the shape of the dose curve; as a rule, active = well fitted curve in the direction sought with a large enough effect; inconclusive = small, poorly fitted or top-dose-only effect, or another doubt; inactive = no such curve, though single readings can be large; an effect the other way counts as inactive or inconclusive.

SMILES	NS1 function inh	TbPYK inhibitor	RE007 growth inh	LmPK inh	Sm TGR block	Giardia FBPA inh	Flu NS1 inh	others
COc1cccc(-c2cn3ncsc3n2)c1	/	-9%	/	/	2%	/	/
Cc1ccc(C)c(N(C)C(=O)C2CCN(S(=O)(=O)c3cccc4nsnc34)CC2)c1	/	1%	/	/	-3%	/	/
CCOC(=O)c1ccc(NC(=O)CSc2nc(C)cc(=O)[nH]2)cc1	?	1%	-8%	14%	-20%	-16%	-10	PR8 titer=8
O=C(O)c1cccc(CN2C(=O)CSC2=O)c1	22µM*	2%	15%	7%	12%	3%	-9
CCn1c(C(=O)NCc2ccccc2OC)cc2sccc21	/	4%	/	/	0%	/	/
CC(C)(C)C(=O)Nc1ccc(C(=O)Nc2cccc(Oc3ccc(C(=O)O)c(C(=O)O)c3)c2)cc1	11µM*	-3%	-1%	-9%	-9%	13%	29
CC(=O)Nc1ccc(/C(C)=N/Nc2nc(N3CCOCC3)nc(N3CCOCC3)n2)cc1	/	-6%	4%	-9%[11.5 µM]	4%	2%	/
CC[C@@H]1OC(=O)C[C@H](O)[C@@H](C)[C@@H](O[C@H]2O[C@@H](C)[C@H](O[C@@H]3C[C@](C)(O)[C@H](O)[C@@H](C)O3)[C@@H](N(C)C)[C@@H]2O)[C@@H](C=O)C[C@@H](C)C(=O)/C=C/C(C)=C[C@@H]1CO[C@H]1O[C@@H](C)[C@H](O)[C@H](OC)[C@@H]1OC	/	3%	/	/	/	/	/
CC(C)(C)NC(=O)CN(C(=O)c1snc(C(=O)NC2CCCCC2)c1N)c1ccccc1F	3.2µM*	-4%	7%	-3%	7%	-11%	-24
C/C(=N\NC(=S)Nc1ccc(C)c(C)c1)c1ccc(N2CCOCC2)cc1	7.9µM*	5%	-6%	-6%	-3%	0%	?
COc1ccc(NC(=O)c2cnc[nH]2)cc1	/	-13%	/	/	4%	/	/
CN(C)/C=C/C(=O)c1nnn(C2CCCCC2)c1NC1CCCCC1	7.9µM*	-1%	0%	3%	-21%	6%	?
COc1cccc(C(=O)Nc2ncc3c(n2)CC(c2ccc(OC)cc2OC)CC3=O)c1 (stereo not drawn)	10µM*	2%	10%	3%	4%	-3%	-24
COCCn1nnnc1C(c1ccccc1)N1CCN(Cc2ccc3c(c2)OCO3)CC1 (stereo not drawn)	4.5µM*	0%	2%	7%	-25%	11%	-4
CCOC(=O)c1ccccc1NC(=O)N1CCCn2nc(C)cc21	/	-6%	/	/	9%	/	/
CCOc1ccc(CCNC(=O)Cn2nnc(-c3ccc(OC)c(OC)c3)n2)cc1OCC	/	5%	/	/	-10%	/	/
Cc1ccc(F)c([C@H]2[C@H]3C=CC[C@@H](C)[C@@H]3C(=O)N2Cc2ccccc2)c1	?	-1%	-7%	5%	?	2%	?	PR8 titer=9
COC(=O)C(NC(=O)c1ccc(F)cc1)(Nc1ncc(S(=O)(=O)c2ccc([N+](=O)[O-])cc2)s1)C(F)(F)F (stereo not drawn)	7.9µM*	0%	1%	3%	2%	-6%	14
Cc1ccc(NC(=O)CCNS(=O)(=O)c2ccc3c(c2)CCCC(=O)N3)cc1	/	-2%	/	/	-4%	/	/
Cc1c(Nc2nc3ccccc3n3c(C)nnc23)cccc1C(=O)O	/	0%	/	/	6%	/	/
O=C(NCC(c1cccs1)S(=O)(=O)c1cccs1)c1ccc(F)c(F)c1 (stereo not drawn)	/	-1%	/	/	?	/	/
O=C(Cn1nnc2sc(-c3ccccc3)cc2c1=O)Nc1cccc(C(F)(F)F)c1	/	4%	/	/	2%	/	/
Cc1nc2ccc(NC(=O)c3ccco3)cc2nc1C	-5%	2%	-12%	-7%	-21%	-8%	/
O=C(Nc1nnc2n1CCS2)c1ccco1	?	-7%	-8%	7%	5%	-16%	9
COc1ccc2c(c1)CC(NC(=O)Nc1ccc(NC(C)=O)cc1)CO2 (stereo not drawn)	/	-7%	/	/	-2%	/	/
SMILES	NS1 function inh	TbPYK inhibitor	RE007 growth inh	LmPK inh	Sm TGR block	Giardia FBPA inh	Flu NS1 inh	others
CCCOc1ccc(C(=O)N2CCN(c3ccc(N)cc3Cl)CC2)cc1	11µM*	1%	8%	1%	2%	1%	-23
N=C(N)n1cccn1	/	-2%	/	/	/	/	/
COc1ccc(C2/C=C\CN(S(=O)(=O)c3ccc4ccccc4c3)CC(=O)N2Cc2ccc(F)cc2)cc1 (stereo not drawn)	2.8µM*	-7%	3%	4%	9%	-1%	-31	PR8 titer=8
CC(C)(C)c1[nH]nc2c1C(c1ccoc1)C(C#N)=C(N)O2 (stereo not drawn)	6%	1%	0%	4%	5%	-6%	/
CN(CC(=O)Nc1cccc2ccccc12)C(=O)c1cccc(S(=O)(=O)N(C)C)c1	?	2%	-4%	1%	5%	-3%	-6
Cc1cccc(N2C(=O)NC(=O)/C(=C\C=C\c3ccco3)C2=O)c1	-1%	-14%	8%	12%	?	-10%	/
Cc1cccc(NC(=O)C2CCCN(c3nc(C)cc(C)n3)C2)c1 (stereo not drawn)	8.9µM*	-3%	-6%	0%	-1%	3%	1
CCOc1cc(N2CCOCC2)c(OCC)cc1NC(=O)Cc1cccc2ccccc12	13µM*	-4%	1%	11%	-11%	-25%	-3
O=S(=O)(NC1CCC(CNS(=O)(=O)c2c(F)cccc2F)CC1)c1ccc2c(c1)OCCO2 (stereo not drawn)	/	/	/	/	0%	/	/
O=C1CC(c2ccco2)CC(O)=C1C=NCC1CCNCC1 (stereo not drawn)	10µM*	3%	17%	1%	?	-23%	2
Cc1ccc(NC(=O)Cn2c(C)cc(C)c(C#N)c2=O)cc1	/	-9%	/	/	2%	/	/
COc1cccc(NC(=O)C(Sc2nnc(-c3ccncc3)n2-c2ccc(Cl)cc2)c2ccccc2)c1 (stereo not drawn)	14µM*	-19%	-6%	0%	1%	13%	2
CCOC(=O)CCc1c(C)nc2cc(-c3cc(OC)cc(OC)c3)[nH]n2c1=O	/	-5%	/	/	7%	/	/
